We go through 62 compounds from PubChem BioAssay AID2058 (Sanford-Burnham Center for Chemical Genomics, 2009).

The campaign covered roughly 290,000 compounds. About 150 (0.052%) were called active. Only a selection was taken, and actives are over-represented in it overall. Results with a measured potency or affinity are listed apart. A number with no mark means an inactive call.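 Rule for the calls: active = inhibition of at least 50% with at least 30 cells and total cytoplasm GFP at most 10,000,000; inconclusive = under 30 cells or total GFP of 10,000,000 plus; inactive = the rest.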

Sequence of G-protein coupled receptor 35 (Homo sapiens) (Q9HC97 whole entry, looked up): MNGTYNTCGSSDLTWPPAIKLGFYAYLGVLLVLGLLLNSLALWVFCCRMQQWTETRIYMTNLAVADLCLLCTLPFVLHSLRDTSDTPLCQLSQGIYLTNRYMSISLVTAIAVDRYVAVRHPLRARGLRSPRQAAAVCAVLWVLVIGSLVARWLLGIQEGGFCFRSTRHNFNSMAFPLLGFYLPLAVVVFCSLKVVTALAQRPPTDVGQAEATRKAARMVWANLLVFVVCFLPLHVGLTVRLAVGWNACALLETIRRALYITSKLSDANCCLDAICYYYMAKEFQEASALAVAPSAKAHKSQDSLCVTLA

The experiment has as its target G-protein coupled receptor 35 (Homo sapiens) (UniProt Q9HC97). Nature of the experiment: GPR35 antagonists blocking zaprinast-driven arrestin recruitment, primary screen, imaging, U2OS, beta-arrestin-GFP, zaprinast agonist (AID 2058). To be noted: U2OS GPR35 beta-arrestin-GFP translocation imaging, zaprinast antagonism; at 10 µM; active compounds read high.
In the case of `COc1cc(CN2CCCC(C)C2)ccc1OCc1ccccc1` (configuration not stated), the inhibition is 9.5%.

Take `Cc1ccc(NC(=O)COc2ccccc2C(=O)Nc2ccccc2)cc1Cl`: the inhibition is -17.7%. The value for `COc1cc(/C=C(\C#N)c2nc3ccc(C)cc3[nH]2)c([N+](=O)[O-])cc1OC` was 2.2%; that for `COc1ccc(NC(=O)/C(Cl)=C(/Cl)S(=O)Cc2ccccc2)cn1` (configuration not stated) was 9.5%; that for `CC(=O)c1sc2nc(-c3cccs3)cc(C(F)(F)F)c2c1N` was 19.7%. Then `COc1cccc(/C=C(\C#N)c2nc3ccc(C)cc3[nH]2)c1OCC(=O)O`, with -10.4%.

As for `CC[n+]1c(C=C2C=C(C)OC(C)=C2)sc2ccccc21`, the inhibition was 11.8%.

`N#C/C(=C/c1ccc(Sc2nc3ccccc3[nH]2)o1)c1cccc(F)c1`: the inhibition is -1.5%. Then `O=C(CCCN1C(=O)/C(=C/c2cccs2)SC1=S)Nc1ccc(O)c(C(=O)O)c1`, with 99.6% (active); and `N/C(=N\OC(=O)COc1ccccc1)c1ccncc1`, with -1.4%; and `CC[n+]1ccccc1/C=C/c1ccc(N(C)C)cc1`, with -10.4%. On to `COc1ccc(/C=N/N2C(=O)CN(C(=O)c3ccccc3)C2c2ccc(OC)cc2)cc1` (configuration not stated), for which the inhibition is 1.5%. `O=C(CSc1nc(O)c(C2CCCCC2)c(=O)[nH]1)Nc1ccccc1Cl`: the inhibition is -1.9%. The value for `COC(=O)c1cccc(NC(=O)c2nn(C(C)C)c(=O)c3ccccc23)c1` was 25.1%. The value for `O=C(NCc1ccc2c(c1)OCO2)C1CC(=O)N(CCc2ccc(Cl)cc2)C1` (configuration not stated) was -11.7%; that for `CC(C)N1CC=C2C(C#N)=C(N)C(C#N)(C#N)C(c3ccccc3)C2C1` (configuration not stated) was 69% (active).

For the compound `COC(=O)C1=C(C)N=C2SCCC(=O)N2C1c1cc(Br)ccc1OC` (configuration not stated), the inhibition is -10.8%. The value for `CCCN1C=CC(=CC=C(C#N)C#N)C=C1` was 59.2% (active); that for `COC(=O)c1ccc2c(c1)C(C)(C)C(/C=C/c1ccccc1O)=[N+]2C` was 18.9%. Then `COc1ccc(C)cc1Nc1n[n+](-c2ccccc2)c(-c2ccc(SC)cc2)s1`, with 20.4%; and `CCc1ccc2[nH]c(=O)c(CN(CCN3CCOCC3)C(=O)Nc3ccccc3F)cc2c1`, with 8.5%; and `O=C(COc1ccc(Cl)cc1Cl)NCCSc1ccc(Cl)cc1`, with -14.2%.

`Cc1ccc(NC(=O)C(C)Sc2nnc(-c3cccnc3)n2-c2ccccc2)cc1` (configuration not stated): the inhibition was -0.8%. The value for `Cc1cc(NC(=O)CSc2nnc(-c3c[nH]c4ccccc34)n2-c2ccc(Cl)cc2)no1` was 3.9%; that for `O=C(CSCc1ccc(Cl)cc1)Nc1ccc(Br)cc1C(=O)O` was 2.2%; that for `CCOc1ccccc1N(C)C(=O)Cn1ncc2c([nH]c3ccc(C)cc32)c1=O` was -6.9%.

`COC(=O)c1cnn(-c2ccccc2)c1/C=N/NC(=S)Nc1ccc(Cl)cc1`: the inhibition was -10.9%. For the compound `O=C(CCc1nnc2n(Cc3ccc(F)cc3)c(=O)c3ccccc3n12)NCCCN1CCOCC1`, the inhibition is -5.8%. Then `CC1=CC(=C(C#N)c2nc3ccccc3s2)C=C(C)N1CC1CCCO1` (configuration not stated), with 3.3%; and `COc1cccc(Nc2nc(N)c([N+](=O)[O-])c(N3CCOCC3)n2)c1`, with 0.4%; and `CN(C)/C=C1\SC(=S)N(c2ccc(F)cc2)C1=O`, with 9.5%.

`N#C/C(=C/c1ccc(N2CCCCC2)o1)c1cccc(F)c1`: the inhibition is 55.7% (active). The value for `Cc1ccc(/C=C2/SC(=S)N(CCC(=O)N3CCN(c4ccccc4)CC3)C2=O)cc1` was -11.1%; that for `Cc1ccc(S(=O)(=O)N[C@@H](Cc2ccccc2)C(=O)N2CCC(C(=O)N[C@@H](CC(C)C)C(=O)O)CC2)cc1` was 1%. The value for `COc1cc(C(=S)N2CCOCC2)ccc1OC(=O)c1cc([N+](=O)[O-])c(C)c([N+](=O)[O-])c1` was 10.7%; that for `Cc1ccc(C)c(NC(=O)Nc2ccc3c(c2)OCO3)c1` was -7.8%; that for `COc1cc(C#N)ccc1OCC(=O)N1CCc2ccccc2C1` was 10.3%.

As to `O=C(CCN1C(=O)/C(=C/c2ccc3c(c2)OCO3)SC1=S)Nc1ccc(C(=O)O)cc1`, the inhibition was 0.4%. The value for `Cc1ccc(Cn2ncc3c(N4CCN(c5ccc(C)cc5)CC4)ncnc32)cc1` was 1.6%. The value for `N#C/C(=C/c1ccc(N2CCCCCC2)o1)c1cccc(F)c1` was 104% (active); that for `CCN(CC)C(=O)c1ccc(-c2nnc(Nc3ccc(C(=O)NC)cc3)c3ccccc23)cc1` was 5%; that for `COc1ccc(-c2nnn(CC(=O)N(CCCO)C(C(=O)NC3CCCC3)c3ccc(F)cc3)n2)cc1` (configuration not stated) was 4%. The value for `CC(C)CC(NS(=O)(=O)OCC(Cl)(Cl)Cl)c1ccccc1` (configuration not stated) was 6.5%; that for `O=C(Nc1nc(-c2cccc([N+](=O)[O-])c2)cs1)C(c1ccccc1)c1ccccc1` was 0.8%.

With `CCc1ccc(/C=C2/SC(=S)N(CCC(=O)Nc3cccnc3)C2=O)cc1`, the inhibition is -11.4%. The value for `O=C(NC1CCCC1)C(c1ccccn1)N(C(=O)c1csnn1)c1ccccc1` (configuration not stated) was 13.8%; that for `COc1cccc(CN2CCN(Cc3cccc4nonc34)CC2CCO)c1` (configuration not stated) was 8.1%. Then `CCC(NC(=S)NC1CCCCC1)c1ccccc1` (configuration not stated), with -4.4%. Take `O=C(Nc1nc2ccc(Cl)cc2s1)c1ccc(N2CCCCC2)c([N+](=O)[O-])c1`: the inhibition was 4.2%. The value for `CCOC(=O)CCCSc1nc2sc3c(c2c(=O)[nH]1)CCC3` was 1.8%; that for `COc1ccc(NC(=O)/C(Cl)=C(/Cl)S(=O)Cc2ccccc2Cl)cn1` (configuration not stated) was 115% (active); that for `Oc1ccc(Nc2nc(-c3ccccc3F)nc3ccccc23)cc1` was -5.3%. Then `CC(=O)c1cccc(OCc2cc(C(=O)N3C[C@@H](C)O[C@@H](C)C3)no2)c1`, with 4.5%; and `CC(C)C(C)NC(=O)CN1C(=O)NC2(CCc3ccccc32)C1=O` (configuration not stated), with 9.4%; and `CCC(=O)Nc1nnc(SCC(=O)NCCc2ccc(OC)c(OC)c2)s1`, with -2.7%. For the compound `CCn1c(O)c(/C=C/C=C/C=Nc2ccccc2)sc1=S`, the inhibition was -0.5%.

Consider `O=C1CCCN2N=C(SCC(=O)Nc3ccccc3C(F)(F)F)SC2=N1`, for which the inhibition was 1.9%. Then `CN1C(=S)N(c2cccnc2)C(=O)/C1=C\c1ccc(N(C)C)cc1`, with 15.6%; and `Cc1c(NC(=S)N/N=C/c2ccc(N(C)C)cc2)c(=O)n(-c2ccccc2)n1C`, with 5.5%.

With `CCCOC(=O)c1ccc(Nc2cc(C)nc3ncnn23)cc1`, the inhibition is 11.5%. Then `Cc1c(C(=O)Nc2cccc(N(C)S(C)(=O)=O)c2)cccc1[N+](=O)[O-]`, with -4.4%; and `CCN1CC=C2C(C#N)=C(N)C(C#N)(C#N)C(CCc3ccccc3)C2C1` (configuration not stated), with 90.4% (active).

For orientation: inhibition means the relative decrease from the control value, in per cent.
